The list is not random: actives were taken first. Their share in the collection is about 4.1%.
hcDAF12 agonist: H. contortus DAF-12 activation, primary screen. HEK293 hcDAF-12 lit1-tk-luc reporter, luminescence; 0% DMSO, 100% Δ7-dafachronic acid. activation, % at 6.8 µM. 370,000 tested, 1.4% active. AID 652067;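 active = activation above the mean of all tested compounds plus 3 SD, cut at about 5.5% in these data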
DAX1 inh-1: DAX1 (NR0B1) inhibition, primary screen | 370,000 tested, 1.1% active | HEK293T StAR-luciferase reporter, SF-1/DAX-1 repression relief | AID 652010 | inhibition, % at 6.8 µM;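 active = inhibition above the mean over all tested compounds plus 3 SD, cut at about 3.6% in these data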;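 note: higher inhibition means more luminescence from relief of DAX-1 repression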
ssDAF12 agonist: activates DAF-12 receptor from parasite S. stercoralis; 370,000 tested, 1% active; activation, % at 6.8 µM; HEK293 ssDAF-12/GRIP1 lit1-tk-luc reporter, luminescence; % of 3 µM dafachronic acid response;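 active = activation above the mean over all tested compounds plus 3 SD, cut at about 0.9% in these data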
hgDAF12 agonist: agonists of H. glycines DAF-12 nuclear receptor | HEK293 GAL4-hgDAF12 UAS-luciferase reporter, agonist luminescence; normalized to butyrate control | activation, % at 6.8 µM | 370,000 tested, 1.8% active | AID 687014;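 active = activation above a cutoff set at the mean of all screened compounds plus 3 SD, cut at about 10% in these data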
DAX1 inh-2: NR0B1 (DAX1) inhibition | P51843 | HEK293 Gal4-DAX1 luciferase reporter, luminescence | inhibition, % at 6.75 µM | 340,000 tested, 0.99% active | AID 504766;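 active = inhibition above the mean over all tested compounds plus 3 SD, cut at about 4.2% in these data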;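 note: inhibition shows as a rise in luminescence from relieved DAX1 repression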
LXRb hcDAF ctr: LXR-beta agonism as hcDAF-12 counter-screen; shares compounds with hcDAF12 agonist; HEK293 Gal4-LXR tk-luc reporter, luminescence, 24 h; normalized: DMSO 0%, positive control 100%; activation, % at 6.8 µM; 3,400 tested, under 10 active; AID 743027;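 active = mean percent activation of the reporter above a cutoff set as the average over tested compounds plus their standard deviation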
Target sequence (P55055 whole entry, looked up, the tested form may be a part): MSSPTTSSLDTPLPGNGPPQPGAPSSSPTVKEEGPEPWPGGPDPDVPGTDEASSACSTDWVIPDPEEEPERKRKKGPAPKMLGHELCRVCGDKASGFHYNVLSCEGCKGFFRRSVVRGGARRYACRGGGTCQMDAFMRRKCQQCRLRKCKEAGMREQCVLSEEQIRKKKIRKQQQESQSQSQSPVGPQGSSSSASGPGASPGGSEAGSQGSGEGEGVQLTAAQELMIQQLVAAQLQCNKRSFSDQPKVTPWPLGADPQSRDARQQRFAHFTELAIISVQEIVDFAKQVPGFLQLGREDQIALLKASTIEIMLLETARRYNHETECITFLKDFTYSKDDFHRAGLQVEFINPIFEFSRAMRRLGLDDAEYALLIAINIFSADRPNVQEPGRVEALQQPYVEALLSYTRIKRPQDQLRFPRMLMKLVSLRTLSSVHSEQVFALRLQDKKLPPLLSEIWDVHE
hcDAF12 conf: confirmation of H. contortus DAF-12 agonists | HEK293 hcDAF-12 lit1-tk-luc reporter, luminescence; % of Δ7-dafachronic acid response | activation, % at 6.8 µM | shares compounds with hcDAF12 agonist | 3,400 tested, 61% active;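 active = mean activation across triplicate tests above the threshold derived from the earlier primary screen, cut at about 5.5% in these data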
A number is an active result.

COc1ccccc1C(=O)N/N=C(\C)CC(=O)Nc1ccc(Cl)cn1 was read as hcDAF12 agonist 6.6, DAX1 inh-1 inactive, ssDAF12 agonist inactive, hgDAF12 agonist inactive, DAX1 inh-2 inactive, LXRb hcDAF ctr inactive and hcDAF12 conf inactive.
Screening CC(=O)Nc1ccc(NC(=O)CN2C(=O)COc3ccc(S(=O)(=O)N4CCOCC4)cc32)cc1 returned hcDAF12 agonist inactive, DAX1 inh-1 inactive, ssDAF12 agonist inactive, hgDAF12 agonist inactive and DAX1 inh-2 inactive.
COc1ccc(C(=O)/C=C(\C)Nc2ccc3c(c2)OCO3)cc1 was read as hcDAF12 agonist 7.2, DAX1 inh-1 inactive, ssDAF12 agonist inactive, hgDAF12 agonist inactive, DAX1 inh-2 inactive, LXRb hcDAF ctr inactive and hcDAF12 conf inactive.
For Cc1noc(C)c1S(=O)(=O)N(CC(=O)N1CCn2c1nc1ccccc12)c1ccc(C(C)C)cc1 the results were hcDAF12 agonist 8.4, DAX1 inh-1 inactive, ssDAF12 agonist inactive, hgDAF12 agonist inactive, DAX1 inh-2 inactive, LXRb hcDAF ctr inactive and hcDAF12 conf inactive.
For CC(C)c1ccc(Nc2nc(CC(=O)O)cs2)cc1 the results were hcDAF12 agonist 9.4, DAX1 inh-1 inactive, ssDAF12 agonist inactive, hgDAF12 agonist 21.8, DAX1 inh-2 inactive, LXRb hcDAF ctr inactive and hcDAF12 conf 6.0.
`CCC[C@H]1[C@@H](NCC2CCCCC2)CC[C@@]23CCCN2C(=O)CCC[C@@H]13` gave hcDAF12 agonist inactive, ssDAF12 agonist inactive and hgDAF12 agonist inactive.
`Cc1cccc2c3nc4ccccc4nc3n(C)c12` gave hcDAF12 agonist 6.7, DAX1 inh-1 inactive, ssDAF12 agonist inactive, hgDAF12 agonist inactive, DAX1 inh-2 inactive, LXRb hcDAF ctr inactive and hcDAF12 conf 11.
For COC(=O)[C@]1(CNC(=O)NCCc2ccc(OC)c(OC)c2)CC(=O)N(C)[C@@H]1c1ccccc1 the results were hcDAF12 agonist inactive, DAX1 inh-1 inactive, ssDAF12 agonist inactive and hgDAF12 agonist inactive.
`CCC1(C)N=C(c2ccc3c(c2)OCO3)CC(c2ccccc2O)N1` (stereo not drawn) gave hcDAF12 agonist 7.9, DAX1 inh-1 inactive, ssDAF12 agonist inactive, hgDAF12 agonist inactive, DAX1 inh-2 inactive, LXRb hcDAF ctr inactive and hcDAF12 conf inactive.
`C[C@H](CO)N1C[C@H](C)[C@@H](CN(C)C(=O)Nc2ccc(C(C)(C)C)cc2)OCc2cn(nn2)CCCC1=O` gave hcDAF12 agonist inactive, DAX1 inh-1 inactive, ssDAF12 agonist inactive and hgDAF12 agonist inactive.
`CCOc1cc(NC(=S)NCCOC)c(OCC)cc1NC(=O)c1cccs1` gave hcDAF12 agonist inactive, DAX1 inh-1 inactive, ssDAF12 agonist inactive and hgDAF12 agonist inactive.
For CN(C)c1ccc(C=C2SC(=S)NC2=O)cc1 the results were hcDAF12 agonist inactive, DAX1 inh-1 inactive, ssDAF12 agonist inactive, hgDAF12 agonist inactive and DAX1 inh-2 inactive.
For CN1CCC(=NNC(=O)C(=O)NC(C)(C)C)CC1 the results were hcDAF12 agonist inactive, DAX1 inh-1 inactive, ssDAF12 agonist inactive, hgDAF12 agonist inactive and DAX1 inh-2 inactive.
Screening Cn1c(SCC(=O)Nc2cccc(F)c2)nc2c([nH]c3ccccc32)c1=O returned hcDAF12 agonist 6.7, DAX1 inh-1 inactive, ssDAF12 agonist inactive, hgDAF12 agonist inactive, DAX1 inh-2 inactive, LXRb hcDAF ctr inactive and hcDAF12 conf inactive.
For Cc1ccc(NC(=O)c2c(Cl)n(C)c3ccccc23)cc1 the results were hcDAF12 agonist 7.0, DAX1 inh-1 inactive, ssDAF12 agonist 1.1, hgDAF12 agonist inactive, DAX1 inh-2 inactive, LXRb hcDAF ctr inactive and hcDAF12 conf 10.6.

Assay outcomes (PubChem BioAssay)
